Screening results deposited in PubChem BioAssay by National Center for Advancing Translational Sciences (NCATS).
CtBP-E1A blk – qHTS Assay for Inhibitors of the CtBP/E1A Interaction; CtBP / adenovirus E1A interaction (AlphaScreen); AlphaScreen GST-E1A/His-CtBP binding, 1536-well; active compounds read low; activity change, % (concentration not given with the values); 0.49% of 340,000 active; AID 651724, 2012; in the data active = activity change below about -65%; inconclusive = mostly about -30% to -63%
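In 5 uL wells, 23 nL compound meets equimolar GST-E1A and His-CtBP (5X stock 125 nM each) for 2 h, 37 °C. Beads (5X, 50 ug/mL) then 1 h, 37 °C, dark.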
TrxR1 substrate – qHTS Assay for Substrates of Mammalian Selenoprotein Thioredoxin Reductase 1 (TrxR1): qHTS | Thioredoxin reductase 1, cytoplasmic (Rattus norvegicus), O89049 | purified TrxR1 substrate turnover, NADPH consumption readout | Potency, µM (titrated, usually from 114 µM), inactives show at the highest dose activity change, negative = substrate turnover | 0.01% of 390,000 active; note: potency is the fitted concentration of half-maximal effect; nearly all actives have a fitted effect of over 50% in size
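Rat TrxR1, dispensed at 90 nM, was prereduced with 400 uM NADPH (final) for 5 min at ~22 deg C, then incubated with compound 15 min before 400 uM selenite. A first-read NADPH fluorescence drop versus no-compound background flagged substrates.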
Eya2 phos inh – qHTS Assay for Inhibitors of the Phosphatase Activity of Eya2 | Protein phosphatase EYA2 (Homo sapiens), O00167 | recombinant Eya2, OMFP fluorescence dephosphorylation (OMFP is methylfluorescein phosphate) | Potency, µM (series often up to 76.9 µM), inactives show at the highest dose activity, negative = inhibition, usual class: inhibitors | 0.006% of 330,000 active | AID 488837, 2010; note: potency is the fitted concentration of half-maximal effect
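Eya2 (0.2 uM) preincubated 10 min at ambient with compound, then OMFP substrate added at 50 uM; 10 min reaction in 50 mM HEPES pH 7.5, 50 mM NaCl, 5 uM MgCl2, 0.05% BSA, 1 mM DTT. Fluorescence read at Ex 485/Em 525 nm.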
TrxR1 inh – qHTS Assay for Inhibitors of Mammalian Selenoprotein Thioredoxin Reductase 1 (TrxR1): qHTS. Thioredoxin reductase 1, cytoplasmic (Rattus norvegicus), O89049. recombinant rTrxR1, NADPH fluorescence consumption, selenite substrate. Potency, µM (doses to about 114 µM), inactives show top-dose activity change, negative = inhibition, usual class: inhibitors. 1% of 390,000 active. AID 588453, 2011; note: potency is the fitted concentration of half-maximal effect; nearly all actives have a fitted effect of over 65% in size
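Rat TrxR1 (90 nM in the dispensed reagent) was pre-reduced with 400 uM NADPH for 5 min at room temperature, then incubated with compound for 15 min. After 400 uM selenite was added, NADPH fluorescence (Ex 340/Em 450 nm) was followed for 8 min.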
Six1-Eya2 inh – qHTS Assay for Inhibitors of the Six1/Eya2 Interaction. Homeobox protein SIX1 (Homo sapiens) + Protein phosphatase EYA2 (Homo sapiens), …. AlphaScreen GST-Six1/His-Eya2 binding, biochemical; active compounds read low. activity change, % (test concentration not listed). 0.56% of 360,000 active. AID 651725, 2012; in the data active = activity change below about -65%; inconclusive = mostly about -30% to -63%
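AlphaScreen with GST-Six1 and His-Eya2 (5X mix: 250 nM and 500 nM), glutathione donor and nickel acceptor beads; buffer 50 mM Tris pH 8.0, 300 mM NaCl, 1 mM TCEP; 1 h at 37 C in the dark.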
GALK inhibitor – qHTS Assay for Inhibitors of Human Galactokinase (GALK); Potency, µM (series often up to 57.5 µM), without a hit: at the highest dose activity change, negative = inhibition, most hits filed as inhibitors; P51570; Purified GALK, Kinase-Glo residual ATP luminescence; 0.007% of 270,000 active; note: potency is the fitted concentration of half-maximal effect
Target sequence (P51570 whole entry, looked up): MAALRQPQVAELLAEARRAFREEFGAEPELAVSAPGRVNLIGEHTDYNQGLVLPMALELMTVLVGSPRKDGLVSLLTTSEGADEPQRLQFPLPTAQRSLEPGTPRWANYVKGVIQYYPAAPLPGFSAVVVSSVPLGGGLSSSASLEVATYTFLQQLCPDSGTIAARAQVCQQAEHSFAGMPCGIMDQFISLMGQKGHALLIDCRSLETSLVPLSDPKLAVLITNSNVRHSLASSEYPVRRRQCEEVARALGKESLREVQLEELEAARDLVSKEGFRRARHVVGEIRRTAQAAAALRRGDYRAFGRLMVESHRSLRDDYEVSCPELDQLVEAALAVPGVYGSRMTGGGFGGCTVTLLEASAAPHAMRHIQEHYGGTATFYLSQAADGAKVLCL
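Luminescence from leftover ATP (Ultra-Glo luciferase/luciferin) served as read-out after a 1 h room-temperature reaction of 5 nM GALK with 35 uM ATP and 100 uM galactose.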
* = called active by the depositor; ? = inconclusive; · = no result shown; ! = a repeat was not active; [ ] = another dose, or the depositor's remark. Shown are actives, neighbours in structure and some others; about 1.5% of the full set was active somewhere. Unless noted, calls come from the whole dose curve; as a rule, active = well fitted curve in the direction sought with a large enough effect; inconclusive = small, poorly fitted or top-dose-only effect, or another doubt; inactive = no such curve, though single readings can be large; an effect the other way counts as inactive or inconclusive. % is set by controls: 0 for no effect and ±100 for the full control effect.

SMILES	CtBP-E1A blk	TrxR1 substrate	Eya2 phos inh	TrxR1 inh	Six1-Eya2 inh	GALK inhibitor
COC(=O)c1cc(NC(=S)NC(=O)c2ccccc2)ccc1N1CCOCC1	-6	-15%	1%	28µM*	-8	6%
CN(CC1CCCO1)S(=O)(=O)c1ccc(C(=O)Nc2ccccc2F)cc1 (stereo not given)	-3	-1%	·	-3%	12	·
CCC(C)[C@@H](NC(=O)OC(C)(C)C)c1nnc(S(=O)(=O)Cc2cccc(C)c2)o1 (stereo not given in full)	7	-15%	16%	1.8µM*	6	-2%
Cc1cccc(-c2nc(CS(=O)CC(=O)NCCc3ccccc3)c(C)o2)c1 (stereo not given)	-3	2%	-1%	7%	0	2%
CC(C)CC(=O)Nc1ccc(S(=O)(=O)Nc2cc3c(cc2N2CCOCC2)n(C)c(=O)c(=O)n3C)cc1	·	1%[57.1 µM]	·	1%[57.1 µM]	·	·
C=CCC(O)(CCN1CCCCC1)c1ccccc1 (stereo not given)	-6	10%[57.1 µM]	-17%	5%[57.1 µM]	7	1%
Cc1cc2ccc(Cl)nc2nc1C	·	12%[0.0914 µM]	·	15%[0.0914 µM]	·	·
NC(=O)c1ccc(Nc2nnc(-c3ccc(O)cc3)c3ccccc23)cc1	-3	-12%	5%	-17%	?	-3%
O=C(CCl)Nc1cccc(S(=O)(=O)NC2=NCCCCC2)c1	·	-5%	2%	18µM*	15	·
CCOc1ccc(CC(=O)C2C(=O)CC(C)(C)CC2=O)cc1OCC	4	-5%	-9%	35µM*	2	-2%
O=C(NNC(=S)Nc1ccc(Cl)c(Cl)c1)c1ccccn1	·	-3%[57.1 µM]	0%	-11%[57.1 µM]	-90*	5%
O=C1Nc2ccccc2C1Cc1ccccc1 (stereo not given)	2	-3%[57.1 µM]	-8%	13%[2.29 µM]	-11	-2%
CC(C)CN(Cc1c(O)ccc2ccccc12)CC(C)C	-4	26%	13%	-42%	-1	3%
O=C(Nc1ccc2nc3n(c(=O)c2c1)CCCC3)c1cncc(Br)c1	-65*	-2%	·	2%	?	·
CN(C)CCNc1oc(COc2ccc(Cl)cc2Cl)nc1C#N	-4	9%[57.1 µM]	-14%	-13%	-2	0%
Cc1ccc(C(=O)n2nc(C)c(S(=O)(=O)N3CCOCC3)c2C)cc1	·	7%[57.1 µM]	·	-12%[57.1 µM]	·	·
COc1cc(/C=C2\N=C(c3ccccc3)OC2=O)ccc1OC(C)=O	·	-4%	3%	-1%	5	3%
COc1ccc(Cc2c(O)nc(SCC(=O)c3ccc(OC)cc3)[nH]c2=O)cc1	·	7%[57.1 µM]	9%	16%[57.1 µM]	-86*	-2%
CCCCN(CCCC)C(=O)c1cc(Cl)ccc1[N+](=O)[O-]	-19	-13%	-13%	-23%	2	3%
CCCOc1ccc(C(=O)CCN2CCN(C(=O)OCC)CC2)cc1	-10	4%[57.1 µM]	7%	8.9µM*	-18	0%
C#CC(=O)N(c1ccc(OC)c(OC)c1)C(C(=O)NC1CCCC1)c1cccs1 (stereo not given)	-6	1%	-6%	3.2µM*	-2	-5%
O=C(O)CC/C(=N\Nc1ccc(S(=O)(=O)N2CCCC2)cc1[N+](=O)[O-])c1cccs1	-7	-13%	-16%	-13%	-5	-2%
O=C(CCS(=O)(=O)c1ccc(F)cc1)Nc1nc(-c2ccccn2)cs1	·	1%	-11%	26%	-76*	7%
O=c1c(C(c2ccc(F)cc2)c2c(O)nc3n(c2=O)CCS3)c(O)nc2n1CCS2	-6	6%[57.1 µM]	0%	13µM*	-2	5%
O=C1/C(=C/c2ccc(O)cc2)COc2ccccc21	-16	-4%	-4%	-33%	8	2%
SMILES	CtBP-E1A blk	TrxR1 substrate	Eya2 phos inh	TrxR1 inh	Six1-Eya2 inh	GALK inhibitor
CCS(=O)(=O)c1ccc(OC)c(N=Nc2ccc(O)c3ncccc23)c1	-96*	-8%	-7%	-11%	-92*	1%
COc1ccc2[nH]c(=O)c(CN(Cc3ccco3)Cc3nnnn3Cc3ccccc3)cc2c1	-16	4%	-1%	?	-6	1%
Cc1cc(NS(=O)(=O)c2ccc(NC(=S)NC(=O)c3cccnc3)cc2)no1	-5	-2%[57.1 µM]	4%	-11%[57.1 µM]	-6	7%
Cc1cc(C)nc(SCC(=O)NC(=O)c2ccccc2O)n1	1	-4%[57.1 µM]	-17%	13µM*	-2	·
Cc1ccc2cc(CNC(C)(C)C)c(=O)[nH]c2c1	6	1%	-32%	-13%	-10	-4%
CC1=C(C#N)C(=O)NC(=O)/C1=C\c1ccc(-c2cc(C)c(C)cc2[N+](=O)[O-])o1	-2	0%[57.1 µM]	2%	14µM*	-16	-2%
CC(C)(C)OC(=O)N1CC=C2C(C#N)=C(N)C(C#N)(C#N)C(c3cccs3)C2C1 (stereo not given)	-12	-1%	-3%	?	-8	0%
Cc1ccc(-c2csc(=Nc3ccc(F)cc3)n2Cc2ccc3c(c2)OCO3)cc1C	·	5%	·	24%	·	·
O=C1NC(=O)C(c2ccccc2[N+](=O)[O-])=C1Nc1ccc(O)c(Cl)c1	0	-3%[57.1 µM]	8%	2.7µM*!	3	·
COc1ccc(N2CCN(C(=O)CCc3c(C)nn(-c4ccc(N5CCCC5)nn4)c3C)CC2)cc1	·	-4%[57.1 µM]	·	8%[57.1 µM]	·	·
CC(CCc1ccccc1)NC(=O)COC(=O)c1ccc(S(C)(=O)=O)c([N+](=O)[O-])c1 (stereo not given)	-13	2%[57.1 µM]	-4%	0.79µM*	-11	10%
O=C1C=C(N2CCOCC2)c2ccccc2C1=O	-24	25µM*	9%	?	?	13µM*
Cc1ccc(/C=C2\CCC3=C2OC(N)=C(C#N)C3c2ccc(C)cc2)cc1 (stereo not given)	7	-9%	14%	50µM*	1	3%
Cc1ccc(C(c2cc(Cl)c3cccnc3c2O)N2CCN(C)CC2)cc1 (stereo not given)	-85*	6%	-3%	4.5µM*	?	15%
N#Cc1nc(-c2ccc(COc3ccc(Cl)cc3)o2)oc1N1CCC(C(N)=O)CC1	·	18%	·	19%	·	·
N#C/C(=C\c1ccc(N2CCOCC2)o1)C(=O)NCC1CCCO1 (stereo not given)	-2	-30%	-10%	?	-8	0%
CCOc1ccccc1NC(=O)CN1C(=O)C2(SCC(=O)N2c2ccc(C)cc2)c2ccccc21 (stereo not given)	·	-6%	·	-3%	·	·
